{"source": "PubChem BioAssay AID1892", "about": "(NMMLSC, 2009)", "note": "Hit rate of the full screen: of about 5,900 compounds, about 140 (2.4%) were called active. Cut-off read from the data, not from the text of the source: active = binding response below about 16% or above about 210%; inactive = in between. What follows is part of a selection rich in actives, with near analogues and random picks from the rest.", "data": [{"target": "Mitogen-activated protein kinase kinase kinase 2 (Homo sapiens) (UniProt Q9Y2U5)", "test": "wildtype MEKK2 PB1-MEK5 interaction enhancers or blockers – biochemical, single concentration, multiplex bead flow cytometry, confirmation (AID 1892)", "conditions": "Alexa488-MEK5 binding to MEKK2 WT, at 10 µM, actives lie on both sides", "values": [{"smiles": "COc1cccc(OC)c1C(=O)Nc1ccc(Cc2ccncc2)cc1", "binding response (% of control)": "100% (inactive)"}, {"smiles": "COc1cccc(OCC(=O)NNC(=O)c2cnccn2)c1", "binding response (% of control)": "98% (inactive)"}, {"smiles": "CC1CCN(C2=NC(=O)/C(=C/c3cn[nH]c3-c3ccccc3)S2)CC1", "binding response (% of control)": "94% (inactive)"}, {"smiles": "O=C(NCCCN1CCN(c2ccc(F)cc2)CC1)Nc1ccc([N+](=O)[O-])cc1", "binding response (% of control)": "129% (inactive)"}, {"smiles": "O=c1c(/C=N/O)coc2ccc(Cl)cc12", "binding response (% of control)": "100% (inactive)"}, {"smiles": "COc1cccc(Nc2ncccc2C(=O)O)c1", "binding response (% of control)": "97% (inactive)"}, {"smiles": "O=C(CN1C(=O)c2cccnc2Oc2ccc(Cl)cc21)Nc1ccc(F)cc1", "binding response (% of control)": "99% (inactive)"}, {"smiles": "Cc1ccc(C)c(CN2CCC(CNC(=O)Nc3ccc(C)c(F)c3)CC2)c1", "binding response (% of control)": "146% (inactive)"}, {"smiles": "CCOc1ccc(S(=O)(=O)N(CC(=O)O)c2ccccc2)cc1", "binding response (% of control)": "103% (inactive)"}, {"smiles": "Cc1cccc(/C=N/NC(=O)CNc2cccc3ccccc23)n1", "binding response (% of control)": "103% (inactive)"}, {"smiles": "Cn1c(C(=O)NCCCN2CCCCC2)cc2sccc21", "binding response (% of control)": "119% (inactive)"}, {"smiles": "CN(C)c1ccc(/C=C2\\NC(=S)N(Cc3ccccc3)C2=O)cc1", "binding response (% of control)": "86% (inactive)"}, {"smiles": "COc1ccc(C(=O)NCC(=O)N/N=C/c2ccc([N+](=O)[O-])o2)cc1OC", "binding response (% of control)": "92% (inactive)"}, {"smiles": "O=C(Nc1ccn(Cc2ccccc2)n1)c1cccc(F)c1", "binding response (% of control)": "105% (inactive)"}, {"smiles": "N#C/C(=C\\C1=C(N2CCOCC2)C(=C\\c2ccccc2)/CC1)C(=O)Nc1ccccc1F", "binding response (% of control)": "10% [inhibitor] (active)"}, {"smiles": "N/C(=N\\OS(=O)(=O)c1cccc([N+](=O)[O-])c1)c1ccncc1", "binding response (% of control)": "103% (inactive)"}, {"smiles": "C[N+](C)(C)CCNC(=O)c1c(O)c2c([nH]c1=O)CCCC2", "binding response (% of control)": "101% (inactive)"}, {"smiles": "C/C=C/c1ccc(OCCCCN2CCC(C)CC2)c(OC)c1", "binding response (% of control)": "109% (inactive)"}, {"smiles": "CCOC(=O)/C(C#N)=C/c1ccc(OCC(=O)Nc2ccccc2)c(OC)c1", "binding response (% of control)": "103% (inactive)"}, {"smiles": "Cc1ccc(NC(=S)N(CCCN2CCCC2)Cc2cccn2Cc2ccc(Cl)cc2)cc1", "binding response (% of control)": "160% (inactive)"}, {"smiles": "CC1(C)OC(=O)N2CCc3ccccc3C21C", "note": "(centres undefined)", "binding response (% of control)": "101% (inactive)"}, {"smiles": "O=C(Cc1cccs1)N/N=C/c1ccc(OCc2ccccc2)cc1", "binding response (% of control)": "101% (inactive)"}, {"smiles": "O=C(CCCO)N/N=C/c1cc(Br)ccc1O", "binding response (% of control)": "106% (inactive)"}, {"smiles": "c1ccc(Nc2nc(N3CCOCC3)c3ccccc3n2)cc1", "binding response (% of control)": "124% (inactive)"}, {"smiles": "C=CCn1c(P(C)(=O)O)nc2ccccc21", "binding response (% of control)": "95% (inactive)"}, {"smiles": "N=c1c2c(-c3ccccc3)c(-c3ccccc3)n(Cc3ccccc3)c2ncn1CCCO", "binding response (% of control)": "134% (inactive)"}, {"smiles": "COc1ccccc1N=C(C)C1=C(O)COC1=O", "binding response (% of control)": "106% (inactive)"}, {"smiles": "O=C(/C=C/Nc1ccccc1)c1cnc(-c2ccccc2)s1", "binding response (% of control)": "107% (inactive)"}, {"smiles": "Cc1c(C#N)c2ncn(CC#N)c(=O)c2n1-c1ccccc1", "binding response (% of control)": "99% (inactive)"}, {"smiles": "COc1cc(-c2nnc(Cn3cc(C(F)(F)F)ccc3=O)o2)cc(OC)c1OC", "binding response (% of control)": "103% (inactive)"}, {"smiles": "C=CCN(CC=C)S(=O)(=O)c1ccc(C(=O)Nc2sc3c(c2C(N)=O)CCCCC3)cc1", "binding response (% of control)": "99% (inactive)"}, {"smiles": "COc1cc(NC(=S)NCc2ccco2)c(OC)cc1Cl", "binding response (% of control)": "108% (inactive)"}, {"smiles": "O=C(CN1CCN(C(=O)c2ccco2)CC1)Nc1ccc(Cl)c(C(F)(F)F)c1", "binding response (% of control)": "112% (inactive)"}, {"smiles": "CN(C)CCCNC(=S)N1CCN(c2nc(-c3ccccc3)cs2)CC1", "binding response (% of control)": "108% (inactive)"}, {"smiles": "Cc1[nH]c2ccc(S(N)(=O)=O)cc2c1C", "binding response (% of control)": "97% (inactive)"}, {"smiles": "N=C1/C(=C/c2cccn2-c2cccc([N+](=O)[O-])c2)C(=O)N=C2SC=CN12", "binding response (% of control)": "99% (inactive)"}, {"smiles": "CCOc1cc(C(=O)OCC(=O)Nc2cccc(C)c2)ccc1OCC(=O)N1CCOCC1", "binding response (% of control)": "106% (inactive)"}, {"smiles": "Cc1ccc2c(C)c(C(=O)N3CCN(c4ccncc4)CC3)oc2c1C", "binding response (% of control)": "161% (inactive)"}, {"smiles": "FC(F)(F)c1nc(-c2ccccc2)ncc1-c1nnnn1-c1ccccc1", "binding response (% of control)": "96% (inactive)"}, {"smiles": "CCCN(CCC)c1nc2c(C)cccn2c(=O)c1/C=C1/SC(=S)N(Cc2ccco2)C1=O", "binding response (% of control)": "85% (inactive)"}, {"smiles": "C#CCOCCOCCOCCNc1nc(N2CCN(C(=O)[C@H](CCCCN)n3cc([C@@H](N)C(C)CC)nn3)CC2)nc(N2CCN(C(=O)[C@H](Cc3ccc(O)cc3)n3cc([C@@H](N)C(C)CC)nn3)CC2)n1", "note": "(some centres undefined)", "binding response (% of control)": "183% (inactive)"}, {"smiles": "O=C(O)C1CCN(c2ccc([N+](=O)[O-])cc2[N+](=O)[O-])CC1", "binding response (% of control)": "103% (inactive)"}, {"smiles": "CCn1cc(CN2CCC(C(=O)Nc3cccc(-c4cccc(Cl)c4)c3)CC2)cn1", "binding response (% of control)": "182% (inactive)"}, {"smiles": "O=C(O)c1cc(Cl)c(Cl)cc1C(=O)Nc1cccc2ncccc12", "binding response (% of control)": "99% (inactive)"}, {"smiles": "COc1cccc(/C=N\\NC(=O)C2=NNC(=O)C2C)c1O", "note": "(centres undefined)", "binding response (% of control)": "100% (inactive)"}, {"smiles": "CC(C)C(=O)N1c2ccccc2NC2=C(C(=O)CCC2)C1c1ccc(N(C)C)cc1", "note": "(centres undefined)", "binding response (% of control)": "116% (inactive)"}, {"smiles": "COc1ccc(CCNC(=O)CSc2nnc3ccc(-c4ccncc4)nn23)cc1", "binding response (% of control)": "102% (inactive)"}, {"smiles": "COc1ccc(N2CCN(Cc3nnc(-c4ccccc4)o3)CC2)cc1", "binding response (% of control)": "94% (inactive)"}, {"smiles": "O=c1c2ccccc2c(-c2ccccc2)nn1Cc1ccccc1", "binding response (% of control)": "100% (inactive)"}, {"smiles": "CNC(=O)/C(=C\\C=C\\c1ccccc1)NC(=O)c1ccc([N+](=O)[O-])cc1", "binding response (% of control)": "99% (inactive)"}, {"smiles": "FC(F)(F)c1cccc(N/N=C/c2ccccc2)c1", "binding response (% of control)": "151% (inactive)"}, {"smiles": "COc1cc(CC(=O)N/N=C/c2ccccc2)c([N+](=O)[O-])cc1OC", "binding response (% of control)": "99% (inactive)"}, {"smiles": "CCn1c(NC(=O)c2ccccc2)c(-c2cccs2)c(=O)c2ccccc21", "binding response (% of control)": "102% (inactive)"}, {"smiles": "Cc1ccccc1C(=O)NNC(=O)CN1C(=O)c2ccccc2C1=O", "binding response (% of control)": "92% (inactive)"}, {"smiles": "Cn1ccc(=Nc2ccc(NC(=O)c3ccc(N=c4ccn(C)c5ccc([N+](=O)[O-])cc45)cc3)cc2)cc1", "binding response (% of control)": "152% (inactive)"}, {"smiles": "CCOC(=O)c1c(NC(=O)c2ccc(S(=O)(=O)N(C)CC3CCCO3)cc2)sc2c1CC(C)(C)NC2(C)C", "note": "(centres undefined)", "binding response (% of control)": "121% (inactive)"}, {"smiles": "COc1ccc(CNC(=O)C2CCN(S(C)(=O)=O)CC2)cc1", "binding response (% of control)": "103% (inactive)"}, {"smiles": "COc1ccccc1CC(=O)Nc1ccc([N+](=O)[O-])cc1OC", "binding response (% of control)": "100% (inactive)"}, {"smiles": "Cn1c(=NC(=O)CSCC(=O)N2CCOCC2)sc2ccccc21", "binding response (% of control)": "90% (inactive)"}]}]}
